# Source: PubChem BioAssay AID1159580 (chemical genetic matrix, 2015)
# In all, about 5,500 compounds went through this assay and about 2,000 (36%) were called active. Roughly 18% stayed inconclusive and do not appear here. Some of the results follow. A number with no mark means an inactive call. Cut-off read from the data, not from the text of the source: active = normalized growth mostly below about 0.91 (no sharp cut-off); inconclusive = no clear call, values can overlap the other calls; inactive = mostly above about 0.92.
# Test: chemical genetic growth profiling, strain panel (AID 1159580);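 note: tested at 20 µM; growth read once vehicle control cultures reached saturation at 30 °C; 1 = growth at the plate median or of vehicle wells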
# Conditions: S. cerevisiae deletion strains, growth OD
# [1] = locus YGR078C, strain PAC10, stronger effect = lower value
# [2] = locus YPL055C, strain LGE1, stronger effect = lower value
# [3] = locus YHR030C, strain SLT2, stronger effect = lower value
compound,measurement,setting,value
Nc1ccc2c3c(cccc13)C(=O)NC2=O,normalized growth,"locus YAL040C, strain CLN3, stronger effect = lower value",0.997
same,normalized growth,"locus YCL061C, strain MRC1 (second series), stronger effect = lower value",1
same,normalized growth,"locus YER002W, strain NOP16, stronger effect = lower value",0.998
same,normalized growth,[1],0.981
same,normalized growth,"locus YMR307W, strain GAS1, stronger effect = lower value",0.995
same,normalized growth,"locus YNL128W, strain TEP1, stronger effect = lower value",0.988
same,normalized growth,"locus YNL175C, strain NOP13, stronger effect = lower value",0.999
same,normalized growth,"locus YNL197C, strain WHI3, stronger effect = lower value",1.01
same,normalized growth,"locus YNL224C, strain SQS1, stronger effect = lower value",0.985
same,normalized growth,"locus YOR083W, strain WHI5 (second series), stronger effect = lower value",0.965
same,normalized growth,[2],1.01
COC1=C(OC)C(=O)C(CCCCCCCCCCO)=C(C)C1=O,normalized growth,[3],0.964
same,normalized growth,"locus YHR079C, strain IRE1, stronger effect = lower value",0.937
same,normalized growth,"locus YJL095W, strain BCK1, stronger effect = lower value",0.982
same,normalized growth,"locus YJR066W, strain TOR1, stronger effect = lower value",0.934
same,normalized growth,"locus YLR113W, strain HOG1, stronger effect = lower value",0.922
same,normalized growth,"locus YNL183C, strain NPR1, stronger effect = lower value",0.92
same,normalized growth,"locus YOR231W, strain MKK1, stronger effect = lower value",0.972
same,normalized growth,"locus YPL256C, strain CLN2, stronger effect = lower value",0.964
Nc1cccc2c1C(=O)c1ccccc1-2,normalized growth,"locus YAL013W, strain DEP1, stronger effect = lower value",0.676 (active)
same,normalized growth,"locus YBR229C, strain ROT2, stronger effect = lower value",0.313 (active)
same,normalized growth,"locus YCL061C, strain MRC1, stronger effect = lower value",0.438 (active)
same,normalized growth,"locus YDL101C, strain DUN1, stronger effect = lower value",0.368 (active)
same,normalized growth,"locus YDR150W, strain NUM1, stronger effect = lower value",0.95
same,normalized growth,"locus YEL061C, strain CIN8, stronger effect = lower value",0.516 (active)
same,normalized growth,[1],0.617 (active)
same,normalized growth,[3],0.134 (active)
same,normalized growth,"locus YHR087W, strain rtc3, stronger effect = lower value",0.0566 (active)
same,normalized growth,"locus YJR043C, strain POL32, stronger effect = lower value",0.756 (active)
same,normalized growth,"locus YJR075W, strain HOC1, stronger effect = lower value",0.0797 (active)
same,normalized growth,"locus YKL190W, strain CNB1, stronger effect = lower value",0.046 (active)
same,normalized growth,"locus YLR039C, strain RIC1, stronger effect = lower value",0.06 (active)
same,normalized growth,"locus YLR058C, strain SHM2 (second series), stronger effect = lower value",0.0581 (active)
same,normalized growth,"locus YLR085C, strain ARP6, stronger effect = lower value",0.0974 (active)
same,normalized growth,"locus YLR262C, strain YPT6, stronger effect = lower value",0.138 (active)
same,normalized growth,"locus YML094W, strain GIM5, stronger effect = lower value",0.553 (active)
same,normalized growth,"locus YMR219W, strain ESC1, stronger effect = lower value",0.664 (active)
same,normalized growth,"locus YMR263W, strain SAP30, stronger effect = lower value",0.837 (active)
same,normalized growth,"locus YNL153C, strain GIM3, stronger effect = lower value",0.125 (active)
same,normalized growth,"locus YNL298W, strain CLA4 (second series), stronger effect = lower value",0.267 (active)
same,normalized growth,"locus YNL322C, strain KRE1, stronger effect = lower value",1.03
same,normalized growth,"locus YNR030W, strain Alg12, stronger effect = lower value",0.729 (active)
same,normalized growth,"locus YOL006C, strain TOP1, stronger effect = lower value",0.0699 (active)
same,normalized growth,[2],0.6 (active)
same,normalized growth,"locus YPL241C, strain CIN2, stronger effect = lower value",0.675 (active)
same,normalized growth,"locus YPR135W, strain CTF4, stronger effect = lower value",0.167 (active)
